A short description of test [1]: qHTS assay to identify small molecule antagonists of the thyroid receptor (TR) signaling pathway - cell viability counter screen (AID 743064). Further: nearly all actives have a fitted effect of over 50% in size. Further: potency means the concentration at half of the fitted maximal effect. In short, it runs like this: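 Counter screen for cytotoxicity: compound plus T3 (1 nM final) on GH3.TRE-Luc cells, 23.5 h at 37 °C, then fluorescence viability readout with CellTiter-Fluor.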
(In general: Quantitative high-throughput screening tests each substance at several concentrations.)

The nature of test [2]: qHTS assay to identify small molecule antagonists of the thyroid receptor (TR) signaling pathway (AID 743065). Further: nearly all actives have a fitted effect of over 55% in size. Further: potency means the concentration at half of the fitted maximal effect. The essentials:
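GH3.TRE-Luc rat pituitary cells carrying two TR response elements driving luciferase were plated for 4 h, given compound plus 1 nM T3 (final), and incubated 23.5 h at 37 C. ONE-Glo luminescence measured reporter inhibition; CellTiter-Fluor fluorescence tracked cytotoxicity.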

The subject of test [3] is thyroid hormone receptor (rat, GH3 cells). The test is described as follows: qHTS assay to identify small molecule agonists of the thyroid receptor (TR) signaling pathway (AID 743066; calls by dose curve; further: on the % scale 0 is the no-effect control and ±100 the full control effect).
A short description of test [4]: qHTS assay to identify small molecule antagonists of the estrogen receptor alpha (ER-alpha) signaling pathway - cell viability counter screen (AID 743074; calls by dose curve;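 further: HEK293 cells carrying ER-alpha-UAS-bla reporter stimulated with 17beta-estradiol; nearly all actives have a fitted effect of over 45% in size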; further: potency means the concentration at half of the fitted maximal effect).
Test [5] can be described thus: qHTS assay to identify small molecule antagonists of the estrogen receptor alpha (ER-alpha) signaling pathway using the BG1 cell line - cell viability counter screen (AID 743081).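 Further: compound given together with 17beta-estradiol as the ER stimulus; series mostly up to about 70 µM; on the % scale 0 is the no-effect control and ±100 the full control effect; nearly all actives have a fitted effect of over 45% in size.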
The target of the next test is Aromatase (Homo sapiens) (UniProt P11511). The test is described as follows: qHTS assay to identify aromatase inhibitors (AID 743083). Further: nearly all actives have a fitted effect of over 55% in size. Further: potency means the concentration at half of the fitted maximal effect.
Test [6] in a line: qHTS assay to identify aromatase inhibitors - cell viability counter screen (AID 743084).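 Further: cells stimulated with testosterone during compound exposure; nearly all actives have a fitted effect of over 55% in size.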 Further: potency means the concentration at half of the fitted maximal effect.
Test [7] has as its target Aryl hydrocarbon receptor (Homo sapiens) (UniProt P35869). The test is described as follows: qHTS assay to identify small molecule that activate the aryl hydrocarbon receptor (AhR) signaling pathway (AID 743085). Further: nearly all actives have a fitted effect of over 15% in size. Further: potency means the concentration at half of the fitted maximal effect. The essentials: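 Measured in HG2L7.5c1 cells: CellTiter-Fluor signal (30 min incubation, 37C) for viability, then luciferase luminescence (30 min, room temperature). Compound contact time was 24 h at 37C, following a 5 h pre-incubation.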

Test [8] can be described thus: qHTS assay to identify small molecule that activate the aryl hydrocarbon receptor (AhR) signaling pathway - cell viability counter screen (AID 743086).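 Further: HepG2 liver cells carrying the AhR DRE luciferase reporter; series mostly up to about 70 µM; on the % scale 0 is the no-effect control and ±100 the full control effect; nearly all actives have a fitted effect of over 45% in size.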 The essentials:
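HepG2-AhR-luc (HG2L7.5c1) cells, 4000/well, were preincubated 5 h at 37C, exposed to compound in qHTS format for 24 hr at 37C, then given CellTiter-Fluor for 30 min; viability was read as fluorescence in the reporter wells.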

Test [9] concerns the target Peroxisome proliferator-activated receptor gamma (Homo sapiens) (UniProt P37231). The test is described as follows: qHTS assay to identify small molecule agonists of the peroxisome proliferator-activated receptor gamma (PPARg) signaling pathway (AID 743094; active means well fitted activation curve with a large enough effect in the signal ratio in the repeat runs, not every such curve was filed as active; the % refers to the signal ratio; further: on the % scale 0 is the no-effect control and ±100 the full control effect). The essentials: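 Quantitative HTS agonist mode: stable HEK293H line with UAS-beta-lactamase reporter under PPARg control, 17 h compound exposure at 37C, fluorescence after 1 h FRET substrate loading at room temperature.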

Test [10] shares this target. The test is described as follows: qHTS assay to identify small molecule antagonists of the peroxisome proliferator-activated receptor gamma (PPARg) signaling pathway (AID 743191; calls by dose curve; further: nearly all actives have a fitted effect of over 30% in size; further: potency means the concentration at half of the fitted maximal effect). The essentials: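 GeneBLAzer PPARg UAS-bla HEK293H cells carrying a UAS-driven beta-lactamase reporter were plated at 3000 cells/well, preincubated 5 h at 37C, then given compound for 17 h at 37C; LiveBLAzer B/G FRET substrate was read after 1 h at room temperature.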

Test [11] is described as follows: qHTS assay to identify small molecule antagonists of the peroxisome proliferator-activated receptor gamma (PPARg) signaling pathway - cell viability counter screen (AID 743194). Further: nearly all actives have a fitted effect of over 55% in size. Further: potency means the concentration at half of the fitted maximal effect. The conditions noted are these: Potency: co-treated with 50 nM rosiglitazone unless noted. In short, it runs like this: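 PPARg-UAS-bla HEK293H cells were plated, rested 5 h at 37 C, then treated with compounds plus rosiglitazone (50 nM final) for 17 h at 37 C; viability was then read by CellTiter-Glo luminescence after 30 min at room temperature.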

Test [12] can be described thus: qHTS assay for small molecule agonists of the antioxidant response element (ARE) signaling pathway (AID 743202; active means well fitted activation curve with a large enough effect in the signal ratio in the repeat runs, not every such curve was filed as active; the % refers to the signal ratio; further: on the % scale 0 is the no-effect control and ±100 the full control effect). In short, it runs like this:
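Compounds delivered in DMSO to ARE-bla HepG2 cells (2,000 cells/well, pre-incubated 5 h) and left 16 h at 37 C. LiveBLAzer B/G FRET substrate then added for 2 h at RT before fluorescence reading.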

Test [13] is described as follows: qHTS assay for small molecule agonists of the antioxidant response element (ARE) signaling pathway - cell viability counter screen (AID 743203; calls by dose curve; further: nearly all actives have a fitted effect of over 55% in size; further: potency means the concentration at half of the fitted maximal effect). In short, it runs like this: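 Seeded at 2,000 cells/well, ARE-bla HepG2 cells were incubated 5 hrs before compound addition. After 16 hrs of treatment at 37C with 5% CO2, CellTiter-Glo reagent was added and luminescence read 30 min later.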

Test [14] is described as follows: qHTS assay for small molecule activators of the heat shock response signaling pathway - cell viability counter screen (AID 743209). Further: nearly all actives have a fitted effect of over 50% in size. Further: potency means the concentration at half of the fitted maximal effect. In short, it runs like this:
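First, HSE-bla HeLa cells were seeded at 1500 cells/well and kept overnight at 37 C. Next, compounds were pinned in and incubated 5 h. After the FRET substrate step, CellTiter-Glo was added and luminescence read 30 min later.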

Test [15] is described as follows: qHTS assay for small molecule activators of the heat shock response signaling pathway (AID 743210; active means well fitted activation curve with a large enough effect in the signal ratio in the repeat runs, with a control signal flat, not every such curve was filed as active; the % refers to the signal ratio;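 further: HeLa cells with beta-lactamase reporter driven by heat shock elements; series mostly up to about 63 µM; on the % scale 0 is the no-effect control and ±100 the full control effect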). The essentials:
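Reporter gene assay: HeLa cells stably bearing an HSE-bla construct, compound treatment 5 h at 37 C, LiveBLAzer substrate 2.5 h at RT, fluorescence intensity.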

Test [16] addresses Estrogen receptor (Homo sapiens) (UniProt P03372). The test can be described thus: qHTS assay to identify small molecule antagonists of the estrogen receptor alpha (ER-alpha) signaling pathway (AID 743069; active means well fitted curve in the direction sought with a large enough effect in the signal ratio in the repeat runs, not every such curve was filed as active; the % refers to the signal ratio; further: on the % scale 0 is the no-effect control and ±100 the full control effect). In short, it runs like this:
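Estradiol-stimulated ER-alpha-UAS-bla HEK293 cells, 18 hr compound exposure at 37C. LiveBLAzer B/G substrate, 2 hr RT, fluorescence read.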

Test [17] has the same target. The test is described as follows: qHTS assay to identify small molecule agonists of the estrogen receptor alpha (ER-alpha) signaling pathway (AID 743075; calls by dose curve).
Test [18] in a line: qHTS assay to identify small molecule antagonists of the estrogen receptor alpha (ER-alpha) signaling pathway using the BG1 cell line (AID 743080; calls by dose curve;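 further: BG1 cells stimulated with 17beta-estradiol alongside compound; potency means the concentration at half of the fitted maximal effect; nearly all actives have a fitted effect of over 25% in size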). In short, it runs like this:
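Luminescence from a 4×ERE-luciferase reporter in BG1-Luc-4E2 cells served as read-out. Cells, pre-cultured 5 days in stripped-serum phenol-red-free medium, were exposed to compound with 17beta-estradiol co-stimulation for 21.5 h at 37 C.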

Where “and” joins values, the source holds several entries; their conditions need not be identical. Equal entries are not always repeated. Inconclusive results are not listed. A number with no mark means an inactive call. Calls of active or inactive are those of the source. Unless noted, the call rests on the fitted dose curve; in most records, active means well fitted curve in the direction sought with a large enough effect in the repeat runs; inconclusive means weak or mixed curves; inactive means no such curve, though single readings can be large; an effect the other way counts as inactive or inconclusive.

Chain of Aromatase (Homo sapiens) (P11511 whole entry, looked up): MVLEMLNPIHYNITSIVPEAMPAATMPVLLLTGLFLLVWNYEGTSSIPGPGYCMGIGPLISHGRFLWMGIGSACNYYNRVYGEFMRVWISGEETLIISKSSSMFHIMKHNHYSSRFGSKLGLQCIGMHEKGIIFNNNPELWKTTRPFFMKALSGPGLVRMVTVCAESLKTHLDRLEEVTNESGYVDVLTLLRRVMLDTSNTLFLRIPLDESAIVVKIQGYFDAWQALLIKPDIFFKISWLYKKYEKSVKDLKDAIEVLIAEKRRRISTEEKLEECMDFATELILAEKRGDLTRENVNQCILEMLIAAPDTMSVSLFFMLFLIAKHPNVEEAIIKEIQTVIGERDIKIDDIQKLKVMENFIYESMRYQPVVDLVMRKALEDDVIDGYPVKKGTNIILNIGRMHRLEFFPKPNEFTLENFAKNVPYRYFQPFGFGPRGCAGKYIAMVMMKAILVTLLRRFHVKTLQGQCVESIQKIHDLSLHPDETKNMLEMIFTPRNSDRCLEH
Chain of Peroxisome proliferator-activated receptor gamma (Homo sapiens) (P37231 whole entry, looked up): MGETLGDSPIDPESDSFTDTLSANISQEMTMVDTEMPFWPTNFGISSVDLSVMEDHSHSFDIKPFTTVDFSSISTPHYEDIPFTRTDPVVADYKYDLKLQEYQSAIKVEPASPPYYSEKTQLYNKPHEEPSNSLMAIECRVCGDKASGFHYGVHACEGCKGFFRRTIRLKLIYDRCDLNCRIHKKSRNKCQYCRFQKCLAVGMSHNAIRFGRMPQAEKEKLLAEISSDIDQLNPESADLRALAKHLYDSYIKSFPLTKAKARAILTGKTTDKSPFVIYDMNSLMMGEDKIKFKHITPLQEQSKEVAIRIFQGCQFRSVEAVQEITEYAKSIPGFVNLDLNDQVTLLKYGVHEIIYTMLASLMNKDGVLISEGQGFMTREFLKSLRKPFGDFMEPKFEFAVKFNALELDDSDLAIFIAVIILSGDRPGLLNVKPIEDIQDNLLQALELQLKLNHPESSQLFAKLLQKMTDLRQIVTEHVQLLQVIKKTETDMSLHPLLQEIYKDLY
Chain of Aryl hydrocarbon receptor (Homo sapiens) (P35869 whole entry, looked up): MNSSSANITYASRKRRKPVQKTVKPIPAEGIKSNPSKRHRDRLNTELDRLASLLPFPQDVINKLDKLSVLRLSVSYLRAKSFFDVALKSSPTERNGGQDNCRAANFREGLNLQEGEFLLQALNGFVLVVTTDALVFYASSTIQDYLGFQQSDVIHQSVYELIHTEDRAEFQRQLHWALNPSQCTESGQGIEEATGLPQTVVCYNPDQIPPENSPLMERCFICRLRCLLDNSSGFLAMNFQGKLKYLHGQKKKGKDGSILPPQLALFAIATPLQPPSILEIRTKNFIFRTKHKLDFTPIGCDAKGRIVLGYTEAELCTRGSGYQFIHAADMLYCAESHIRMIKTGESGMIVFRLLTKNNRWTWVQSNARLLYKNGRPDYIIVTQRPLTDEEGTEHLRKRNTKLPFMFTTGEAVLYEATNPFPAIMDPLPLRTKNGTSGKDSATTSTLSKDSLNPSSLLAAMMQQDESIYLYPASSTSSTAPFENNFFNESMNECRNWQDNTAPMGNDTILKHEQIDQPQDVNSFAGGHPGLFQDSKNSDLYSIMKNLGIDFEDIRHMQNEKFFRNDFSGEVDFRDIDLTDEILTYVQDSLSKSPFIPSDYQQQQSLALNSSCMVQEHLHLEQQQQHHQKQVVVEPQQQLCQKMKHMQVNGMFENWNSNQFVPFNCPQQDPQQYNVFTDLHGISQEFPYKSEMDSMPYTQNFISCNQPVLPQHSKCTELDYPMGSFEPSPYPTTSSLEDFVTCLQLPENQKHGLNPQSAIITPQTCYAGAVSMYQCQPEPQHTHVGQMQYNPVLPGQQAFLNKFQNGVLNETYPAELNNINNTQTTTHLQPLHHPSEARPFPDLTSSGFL
Chain of Estrogen receptor (Homo sapiens) (P03372 whole entry, looked up): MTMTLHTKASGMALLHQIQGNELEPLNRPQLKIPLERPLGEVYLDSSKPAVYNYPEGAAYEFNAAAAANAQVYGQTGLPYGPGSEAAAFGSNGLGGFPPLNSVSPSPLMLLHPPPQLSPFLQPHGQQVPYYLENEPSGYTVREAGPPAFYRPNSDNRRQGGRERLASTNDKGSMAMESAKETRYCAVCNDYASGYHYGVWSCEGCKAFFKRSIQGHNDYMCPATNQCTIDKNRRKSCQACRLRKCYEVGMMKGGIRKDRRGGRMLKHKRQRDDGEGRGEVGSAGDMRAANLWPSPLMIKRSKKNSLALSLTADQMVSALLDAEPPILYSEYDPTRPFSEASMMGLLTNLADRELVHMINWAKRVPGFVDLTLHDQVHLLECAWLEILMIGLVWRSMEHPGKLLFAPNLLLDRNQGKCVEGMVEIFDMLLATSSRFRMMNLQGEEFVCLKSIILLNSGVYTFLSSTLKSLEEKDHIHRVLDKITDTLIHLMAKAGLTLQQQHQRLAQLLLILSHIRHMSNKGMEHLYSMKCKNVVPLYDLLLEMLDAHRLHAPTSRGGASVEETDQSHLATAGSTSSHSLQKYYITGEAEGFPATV

With `O=C1CCCO1`, the Potency entry (in test [1]; in test [2]; in test [3]; in test [4]; in test [5]; with Aromatase (Homo sapiens)) was “inactive” in each case. Moreover, the Potency result in test [6], in test [7], in [8], in test [9], in test [10] and in test [11] was “inactive” in each case. The Potency result in [12], in test [13], in test [14] and in test [15] was “inactive” each time.
On to `COC(=O)Nc1nc2ccccc2[nH]1`, for which the Potency in [1] was 12.2 µM (active); in test [2] it was 5.45 µM (active) and 7.7 µM (active); in [7] it was 24.3 µM (active). Also, the Potency result (in test [3]; in [4]; in [5]; in the test with Aromatase (Homo sapiens); in test [6]; in test [8]) was “inactive” each time. Further, the Potency entry in [9], in test [10], in test [12], in test [13], in test [14] and in [15] was “inactive” throughout.
For the compound `O=C1Nc2ccc(Cl)cc2C(c2ccccc2)=NC1O` (stereo unspecified), the Potency entry (in test [1]; in test [3]; in [4]; in test [5]; in the test with Aromatase (Homo sapiens); in test [6]) was “inactive” each time. Also, the Potency entry in test [7], in test [8], in [9], in test [11], in test [12] and in test [13] was “inactive” throughout. For the same compound, the Potency result in [14] and in [15] was “inactive” throughout. Moreover, the figures for the Potency in test [2] and in test [10] were 54.9 µM (active) and 44 µM (active), respectively.
In the case of `Cn1c(-c2ccccc2)cc(-c2ccccc2)[n+]1C`, the Potency result in [1], in test [2], in test [3], in [16], in [17] and in test [5] was “inactive” in each case. Further, the Potency result in test [6], in test [7], in test [8], in test [9], in test [10] and in [11] was “inactive” throughout. For the same compound, the Potency result in test [13] and in [14] was “inactive” each time. Also, the Potency in test [18] was 30.6 µM (active); with Aromatase (Homo sapiens) it was 54.4 µM (active) and 54.5 µM (active).
For `NN=C(N)N`, the Potency result (in test [1]; in test [2]; in [3]; in test [4]; in test [5]; in the test with Aromatase (Homo sapiens)) was “inactive” throughout. Further, the Potency entry in [6], in test [8], in test [9], in test [10], in test [11] and in [12] was “inactive” throughout. Also, the Potency entry in test [13], in test [14] and in [15] was “inactive” in each case. In test [7], the Potency was 30.6 µM (active).
For the compound `O=C1C(Cl)=C(Cl)C(=O)c2ccccc21`, the Potency is 30.7 µM (active) and 5.45 µM (active) in test [1]; 3.07 µM (active) and 3.44 µM (active) in test [2]; 43.8 µM (active) and 54.9 µM (active) in [4]; 30.7 µM (active) and 54.5 µM (active) in test [18]; 2.18 µM (active) and 3.86 µM (active) in the test with Aromatase (Homo sapiens); 4.34 µM (active) and 27.3 µM (active) in test [6]. For the same compound, the Potency in [7] was 17.3 µM (active) and 10.9 µM (active); in [11] it was 39 µM (active) and 11 µM (active); in test [13], 68.8 µM (active) and 21.7 µM (active); in test [14], 27.6 µM (active) and 12.3 µM (active). Further, the Potency result in test [3] and in test [5] was “inactive” in each case.
`CS(=O)(=O)NC(=O)c1cc(Oc2ccc(C(F)(F)F)cc2Cl)ccc1[N+](=O)[O-]`: the Potency result (in test [1]; in [2]; in test [3]; in [4]; in test [5]; in the test with Aromatase (Homo sapiens)) was “inactive” throughout. Moreover, the Potency entry in [6], in test [7], in test [8], in test [9], in test [11] and in [13] was “inactive” in each case. Besides, the Potency entry in test [14] and in test [15] was “inactive” in each case.
On to `ClC(Cl)(Cl)Br`, for which the Potency entry (in [1]; in test [2]; in test [3]; in [4]; in test [5]; with Aromatase (Homo sapiens)) was “inactive” in each case. For the same compound, the Potency result in test [6], in test [7], in test [8], in test [9], in test [10] and in [11] was “inactive” each time. The Potency entry in test [12], in test [13] and in test [14] was “inactive” each time. Moreover, the activation in [15] is -1.07% [at 13.2 µM].
